HT1080-NT tox – qHTS for induction of synthetic lethality in tumor cells producing 2HG: qHTS for the HT-1080-NT fibrosarcoma cell line; HT-1080-NT fibrosarcoma viability, CellTiter-Glo ATP luminescence, 48 h; Potency, µM (doses to about 46.1 µM), most hits filed as cytotoxic; 360,000 compounds, 1.6% hits;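 also: NT is the 2HG producing partner of a matched IDH1 knockdown line; nearly all actives have a fitted effect of over 55% in size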
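Luminescent CellTiter-Glo readout after 48 hours of compound exposure at 37 degrees C defined viability of HT-1080-NT cells. Activity was normalized to DMSO wells and cell-free media wells; concentration-response curves were fitted and assigned curve classes.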
DT40 TDP1 CPT – qHTS for Inhibitors of human tyrosyl-DNA phosphodiesterase 1 (TDP1): qHTS in cells in presence of CPT; chicken DT40 Tdp1-/-;hTDP1 cells + 20 nM CPT, ATP luminescence, 48 h; Potency, µM (top dose mostly 46.2 µM), actives largely listed as inhibitors; 420,000 compounds, 12% hits; AID 686979, 2013; also: nearly all actives have a fitted effect of over 55% in size
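Cell growth measured by CellTiter-Glo luminescence after a minimum 48 h, 37 C compound exposure with 20 nM CPT in Tdp1-knockout DT40 cells stably expressing hTDP1, seeded 400/well; qHTS titration format.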
IL-1B inflam inh – qHTS for Inhibitors of Inflammasome Signaling: IL-1-beta AlphaLISA Primary Screen; activity change, % at 57.5 µM; 360,000 compounds, 4.7% hits; THP-1 LPS/ATP IL-1B secretion, AlphaLISA, 16 h; active compounds read low; in the data active = activity change below about -50%; inconclusive = mostly about -30% to -49%
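THP-1 cells pretreated 1 hr with compounds (up to 57.5 uM final), then stimulated with LPS (250 ng/mL final) plus ATP (1.25 mM final); secreted IL-1B measured by AlphaLISA after 16 hr, decreased signal indicating inhibition.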
DT40 TDP1 no CPT – qHTS for Inhibitors of human tyrosyl-DNA phosphodiesterase 1 (TDP1): qHTS in cells in absence of CPT | DT40 Tdp1-/- hTDP1 cells, no CPT, ATP luminescence, 48 h | Potency, µM (series often up to 46.2 µM), usual class: inhibitors | 420,000 compounds, 15% hits; also: nearly all actives have a fitted effect of over 55% in size
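Growth kinetics read by CellTiter-Glo luminescence after ≥48 hr at 37 °C. Cells: DT40 Tdp1-/- stably carrying human TDP1, 400 per well, compound exposure in the absence of CPT (DMSO vehicle).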
HT1080 IDH1KD tx – qHTS for induction of synthetic lethality in tumor cells producing 2HG: qHTS for the HT-1080-IDH1KD cell line; HT-1080 IDH1 knockdown viability, ATP luminescence, 48 h; Potency, µM (doses to about 46.1 µM), actives largely listed as cytotoxic; 360,000 compounds, 2% hits; AID 686971, 2013
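Assay cells: HT-1080 with IDH1 knockdown, 750 per well, RPMI/5% FBS. Exposure: 48 h at 37 °C following 2 h pre-incubation. Read: CellTiter-Glo luminescence; fitted concentration-response, curve class assigned.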
Of the large screens only hits and unclear results are named; the others gave an inactive call. Most compounds without a hit are left out; they make up all but 19% or so of the library. Unless noted, calls follow the shape of the dose curve; as a rule, active = well fitted curve in the direction sought with a large enough effect; inconclusive = small, poorly fitted or top-dose-only effect, or another doubt; inactive = no such curve, though single readings can be large; an effect the other way counts as inactive or inconclusive.

O=C(C1CCCN1C(=O)c1cccs1)N1CCN(Cc2ccc3c(c2)OCO3)CC1 (centres undefined)	DT40 TDP1 no CPT inconclusive
Cc1ccc(C)c(S(=O)(=O)NCC(=O)Nc2ccc3c(c2)OCO3)c1	none
CN(Cc1ccccc1)C(=O)N1CCOCC1	none
CCc1nc2c(OCc3ccc(Cl)cc3)cccn2c1N(C)C(=O)c1ccncc1	DT40 TDP1 CPT 20.6µM, DT40 TDP1 no CPT 20.6µM
CCn1nc(NC(=O)c2ccncc2)c2cc3cc(C)ccc3nc21	DT40 TDP1 CPT inconclusive, IL-1B inflam inh inconclusive, DT40 TDP1 no CPT 23µM
O=C(CCCc1ccccn1)c1ccc(-c2ccccc2)cc1	DT40 TDP1 CPT inconclusive, DT40 TDP1 no CPT inconclusive
COc1ccccc1NC(=O)c1c(C)oc2c1CCCC2	HT1080-NT tox inconclusive, DT40 TDP1 CPT inconclusive, DT40 TDP1 no CPT inconclusive
COP(=O)(CC(=O)c1ccccc1)CC(=O)c1ccccc1	none
CNC(=S)N(CCc1c(C)[nH]c2ccccc12)Cc1cc(OC)c(OC)c(OC)c1	DT40 TDP1 CPT inconclusive, DT40 TDP1 no CPT 20.6µM
O=C1C(Nc2ccccc2)=CC(=O)c2ncccc21	DT40 TDP1 CPT 1µM, DT40 TDP1 no CPT 1.12µM (no result: HT1080-NT tox, IL-1B inflam inh, HT1080 IDH1KD tx)
CC(C)Oc1cccc(C2CC(=O)Nc3cc4c(cc32)OCO4)c1 (centres undefined)	DT40 TDP1 CPT 2.6µM, DT40 TDP1 no CPT 2.6µM (no result: HT1080-NT tox, IL-1B inflam inh, HT1080 IDH1KD tx)
COc1ccc(OC)c(-n2c(=O)[nH]c3cc(C(=O)NCCc4ccc(OC)c(OC)c4)ccc3c2=O)c1	DT40 TDP1 no CPT inconclusive (no result: HT1080-NT tox, IL-1B inflam inh, HT1080 IDH1KD tx)
Cc1nn(Cc2ccc(Cl)cc2Cl)c(C)c1NC(=O)CCl	HT1080-NT tox inconclusive, DT40 TDP1 CPT 14.6µM, IL-1B inflam inh -100.6, DT40 TDP1 no CPT 13µM, HT1080 IDH1KD tx inconclusive
CC[C@H]1c2[nH]c3ccc(C(C)C)cc3c2[C@@H]2CCN3C(=O)CCC[C@H]1[C@H]23	DT40 TDP1 CPT 10µM, DT40 TDP1 no CPT 10µM
CC(C(=O)Nc1cccc([N+](=O)[O-])c1)N1C(=O)NC2(CCCC2)C1=O (centres undefined)	none
Cc1cc(-c2nnc3sc(-c4ccc(Cl)cc4Cl)nn23)n[nH]1	DT40 TDP1 CPT inconclusive, IL-1B inflam inh inconclusive, DT40 TDP1 no CPT inconclusive
N#Cc1c(NC(=O)c2cc(-n3cnnc3)ccc2Cl)sc2c1CCCC2	HT1080-NT tox inconclusive, DT40 TDP1 CPT 21µM, DT40 TDP1 no CPT 13µM, HT1080 IDH1KD tx inconclusive
COc1cc(C)nc(N2CCCC(C(=O)Nc3cccc(Cl)c3C)C2)n1 (centres undefined)	DT40 TDP1 CPT 23µM, DT40 TDP1 no CPT inconclusive
COc1ccccc1/C=C/C=N/NC(=O)c1cccs1	DT40 TDP1 CPT 20.6µM, DT40 TDP1 no CPT 6.51µM
NC(=O)c1ccccc1NC(=O)c1ccc(-c2ccc(Br)cc2)o1	DT40 TDP1 no CPT inconclusive (no result: HT1080-NT tox, IL-1B inflam inh, HT1080 IDH1KD tx)
CCOc1c2ccc(C(=O)NCc3ccc(C(F)(F)F)cc3C(F)(F)F)cc2nn1C	IL-1B inflam inh -51
COCCn1c(C)cc(O)c(C(c2ccc(F)cc2)N2CCC(C)CC2)c1=O (centres undefined)	none (no result: HT1080-NT tox, IL-1B inflam inh, HT1080 IDH1KD tx)
CN1CCN(C(=S)NC(CC(=O)c2ccccc2)c2ccccc2)CC1 (centres undefined)	IL-1B inflam inh -52
COCCN=C1NN=C(c2ccc(NC(C)=O)cc2)CS1	none
CCOC(=O)N1CCN(C(=O)C2CCCN(S(=O)(=O)c3ccc(OCC)cc3)C2)CC1 (centres undefined)	DT40 TDP1 CPT inconclusive, DT40 TDP1 no CPT 16µM
